Where “and” joins values, the source holds several entries; their conditions need not be identical. Identical values can stand only once. Inconclusive results are not listed. For some assays here: Measured potencies and affinities stand elsewhere. Calls of active or inactive are those of the source. Unless noted, no rule for the calls is given here.
Key:
[1] = polyglutamine-triggered caspase-3 activation inhibitors, cell-based (AID 1583); details: polyglutamine-induced caspase-3 activation, cell assay; stronger effect = higher value;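 tested at 10 µM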
[2] = rescue of polyQ-huntingtin neuronal dysfunction in worms, whole organism, C. elegans mechanosensory neurons, N-terminal huntingtin (AID 1599); details: touch response, stronger effect = higher value
[3] = enhancers of glutamate uptake in motor neurons, MN-1 cell line (AID 1612); details: MN-1 motor neuron cells, stronger effect = higher value;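 also: tested at 1 µM final; 0% = mean of DMSO vehicle wells on each plate; positive means more glutamate uptake than control and negative means less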
[4] = reducers of polyQ inclusions in PC12 cells, cell-based, NGF-treated PC12, GFPQ80 (AID 1614); details: PC12 NGF-treated GFP-polyQ80 inclusion reduction;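 also: lower means fewer inclusions and 0 means no inclusions at all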
[5] = suppressors of polyglutamine aggregation in yeast, 75Q-TubH (AID 1616); details: S. cerevisiae 75Q-TubH polyglutamine aggregation suppression; stronger effect = higher value
[6] = circadian clock period modulators, cell-based, LOPAC library, luminescence reporter (AID 2774); details: circadian reporter cells, at 7 µM, actives lie on both sides;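 also: values are relative to mean of DMSO wells on each plate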
[7] = system: Hepatitis C virus NS3 helicase; experiment: HCV NS3 helicase inhibitors, primary screen, biochemical, fluorescence polarization, LOPAC1280 library (AID 687035; in the data active = inhibition above about 37%); details: Purified HCV NS3 helicase, Cy5-dT15 ssDNA binding fluorescence polarization; stronger effect = higher value; concentration not given here
[8] = Cy5 fluorescence quenching or enhancement artefacts, artefact control for HCV NS3 helicase inhibitor project, biochemical, LOPAC1280 (AID 687037); details: Cy5-DNA-NS3h complex fluorescence interference counterscreen
[9] = modulation of C. elegans fzo-1 (AID 1259413);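 also: fzo-1 mutant C. elegans worms in liquid wells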; details: C. elegans fzo-1 modulator screen, mean read-out; stronger effect = higher value
[10] = system: Aerobactin synthetase IucA (Klebsiella pneumoniae, hypervirulent); experiment: IucA enzyme inhibition, biochemical, LOPAC library, absorbance readout (AID 1346212); details: IucA enzyme assay, absorbance (OD) readout; stronger effect = lower value;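 tested at 8 µM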;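 also: 100% = no compound wells and 0% = no enzyme wells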
[11] = phospholipid biosynthesis inhibitors in animal cells, primary screen, cell-based, LOPAC library, screen 4 (AID 1347384); details: phospholipid biosynthesis inhibition screen, at 10 µM
F380Y = experiment: modulators of BK channel variants, profiling panel, selectivity assay, cell-based, U2OS BacMam, thallium flux, beta subunits (AID 1259406;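 active = thallium flux through the channel raised or lowered by more than 3 SD from vehicle-only wells, actives on both sides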;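 also: initial slope of Thallos dye fluorescence rise after thallium is added; log ratio against the mean of 0.3% DMSO vehicle wells on the same plate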); details: at 30 µM
F380Y/beta1 = experiment: as above; details: at 30 µM
F380Y/beta2Delta = experiment: as above; details: at 30 µM
R275C = experiment: as above; details: at 30 µM
R275C/beta1 = experiment: as above; details: at 30 µM
R275C/beta2Delta = experiment: as above; details: at 30 µM
R275C/Slo1WT/beta2 = experiment: as above; details: at 30 µM
[12] = biological target: ATP-dependent translocase ABCB1 (Homo sapiens) (UniProt P08183); experiment: MDR1 (ABCB1) efflux transporter inhibition, cell-based (AID 377; in the data active = fluorescence slope change above about 50%); details: MDR1-expressing cells, fluorescent substrate accumulation slope; stronger effect = higher value; concentration not given here
[13] = hESC survival regulators, cell-based (AID 493140); details: human embryonic stem cell survival screen; stronger effect = higher value;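 also: cells exposed to compounds for four days before counting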

ATP-dependent translocase ABCB1 (Homo sapiens), sequence (P08183 whole entry, looked up): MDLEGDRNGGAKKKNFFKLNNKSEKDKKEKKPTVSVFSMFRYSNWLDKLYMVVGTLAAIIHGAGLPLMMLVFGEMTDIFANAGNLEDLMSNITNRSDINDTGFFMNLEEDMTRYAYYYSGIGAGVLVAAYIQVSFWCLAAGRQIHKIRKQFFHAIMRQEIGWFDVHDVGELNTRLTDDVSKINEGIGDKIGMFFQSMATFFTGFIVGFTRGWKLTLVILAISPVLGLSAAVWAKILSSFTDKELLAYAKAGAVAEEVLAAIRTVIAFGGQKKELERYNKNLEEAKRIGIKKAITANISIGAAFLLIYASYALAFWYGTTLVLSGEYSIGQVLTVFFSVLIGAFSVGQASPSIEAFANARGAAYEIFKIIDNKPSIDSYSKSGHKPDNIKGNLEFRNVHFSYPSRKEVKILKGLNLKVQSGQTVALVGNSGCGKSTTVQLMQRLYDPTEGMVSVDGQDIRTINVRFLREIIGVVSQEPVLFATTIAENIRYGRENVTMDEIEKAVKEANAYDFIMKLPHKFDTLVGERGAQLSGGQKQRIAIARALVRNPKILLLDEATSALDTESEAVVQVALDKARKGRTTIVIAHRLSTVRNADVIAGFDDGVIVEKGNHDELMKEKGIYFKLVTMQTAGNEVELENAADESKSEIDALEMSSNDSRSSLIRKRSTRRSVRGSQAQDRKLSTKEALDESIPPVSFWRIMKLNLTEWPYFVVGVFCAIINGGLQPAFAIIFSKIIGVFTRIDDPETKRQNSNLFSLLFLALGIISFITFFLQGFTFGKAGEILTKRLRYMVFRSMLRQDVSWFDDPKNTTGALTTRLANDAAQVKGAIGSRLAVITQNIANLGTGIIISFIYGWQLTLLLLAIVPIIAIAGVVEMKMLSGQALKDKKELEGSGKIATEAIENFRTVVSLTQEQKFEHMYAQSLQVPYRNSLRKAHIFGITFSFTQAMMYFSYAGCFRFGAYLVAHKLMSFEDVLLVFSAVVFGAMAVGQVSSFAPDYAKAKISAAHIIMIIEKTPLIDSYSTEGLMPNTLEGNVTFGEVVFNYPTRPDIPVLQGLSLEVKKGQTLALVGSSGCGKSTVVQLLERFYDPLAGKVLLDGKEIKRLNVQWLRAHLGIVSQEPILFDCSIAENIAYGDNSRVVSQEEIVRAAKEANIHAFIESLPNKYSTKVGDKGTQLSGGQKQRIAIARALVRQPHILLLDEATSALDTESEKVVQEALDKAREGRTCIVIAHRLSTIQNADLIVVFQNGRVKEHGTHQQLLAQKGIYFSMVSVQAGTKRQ

## O=P1(N(CCCl)CCCl)NCCCO1 (configuration not stated)
[1]
  inhibition: -14.8%
[2]
  rescue above control: -5.6
[3]
  glutamate uptake change: -7.13%
[4]
  inclusion score: 2
[5]
  aggregation suppression score: 1.14
[6]
  period change: 0.185 h (inactive)
[7]
  inhibition: -3% (inactive)
[8]
  fluorescence ratio (interference): 1 (inactive)
[9]
  mean signal: 262 (inactive)
[10]
  remaining activity: 112% (inactive)
[11]
  outcome: inactive
F380Y
  log fold change Tl+ flux: -0.0772 (inactive)
F380Y/beta1
  log fold change Tl+ flux: -0.00569 (inactive)
F380Y/beta2Delta
  log fold change Tl+ flux: -0.037 (inactive)
R275C
  log fold change Tl+ flux: -0.0233 (inactive)
R275C/beta1
  log fold change Tl+ flux: 0.00892 (inactive)
R275C/beta2Delta
  log fold change Tl+ flux: -0.0421 (inactive)
R275C/Slo1WT/beta2
  log fold change Tl+ flux: 0.011 (inactive)

## O=[N+]([O-])O[C@H]1CO[C@H]2[C@@H]1OC[C@H]2O[N+](=O)[O-]
[12]
  fluorescence slope change: -12.8% (inactive)
[1]
  inhibition: 15%
[2]
  rescue above control: -2.31
[3]
  glutamate uptake change: -15.4%
[4]
  inclusion score: 1
[5]
  aggregation suppression score: 1.27
[13]
  survival: 6 (inactive)

## CNC(C)(C)Cc1ccccc1
[12]
  fluorescence slope change: 29.7% (inactive)
[1]
  inhibition: -8.9%
[2]
  rescue above control: -1.26
[3]
  glutamate uptake change: 3.05%
[4]
  inclusion score: 2
[5]
  aggregation suppression score: 1.35
[13]
  survival: 4.83 (inactive)

## Cc1cc(O)ccc1Cl
[1]
  inhibition: 17.2%
[2]
  rescue above control: 2.39
[3]
  glutamate uptake change: -10.2%
[4]
  inclusion score: 2
[5]
  aggregation suppression score: 0.639

## O=c1oc2ccccc2c(O)c1Cc1c(O)c2ccccc2oc1=O
[12]
  fluorescence slope change: -7.2% (inactive)
[1]
  inhibition: 3.41%
[3]
  glutamate uptake change: -38%
[4]
  inclusion score: 1
[5]
  aggregation suppression score: 1.26
[13]
  survival: 4.42 (inactive)

## N[C@@H]1C[C@H]1c1ccccc1
[13]
  survival: 34.7 (inactive)
[10]
  remaining activity: 95.5% (inactive)

## CC(C)[N+](C)(CCC(C(N)=O)(c1ccccc1)c1ccccc1)C(C)C
[1]
  inhibition: 22%
[2]
  rescue above control: -11.8
[3]
  glutamate uptake change: 20%
[4]
  inclusion score: 1.5
[5]
  aggregation suppression score: 1.25
[13]
  survival: 6.08 (inactive)

## C[C@@H]1O[C@@H](O[C@H]2C[C@@H](O)[C@]3(CO)[C@H]4[C@H](O)C[C@]5(C)[C@@H](C6=CC(=O)OC6)CC[C@]5(O)[C@@H]4CC[C@]3(O)C2)[C@H](O)[C@H](O)[C@H]1O
[6]
  period change: -0.18 h (inactive)
[13]
  survival: 1.08 (inactive)
[7]
  inhibition: -4% (inactive)
[8]
  fluorescence ratio (interference): 1 (inactive)
[10]
  remaining activity: 109% (inactive)
[11]
  outcome: inactive

## Cc1cccc(C)c1NC1=NCCCS1
[12]
  fluorescence slope change: 18% (inactive)
[1]
  inhibition: -1.23%
[2]
  rescue above control: -0.14
[3]
  glutamate uptake change: -9.68%
[4]
  inclusion score: 2
[5]
  aggregation suppression score: 1.27
[6]
  period change: -0.19 h (inactive)
[13]
  survival: 6.75 (inactive)
[7]
  inhibition: -2% (inactive)
[8]
  fluorescence ratio (interference): 1 (inactive)
[10]
  remaining activity: 121% (inactive)
[11]
  outcome: inactive

## COc1ccc(Cc2nccc3cc(OC)c(OC)cc23)cc1OC
[12]
  fluorescence slope change: 84.8% (active)
[1]
  inhibition: 3.42%
[2]
  rescue above control: 14.9
[3]
  glutamate uptake change: -13.9%
[4]
  inclusion score: 2
[5]
  aggregation suppression score: 1.65
[6]
  period change: -0.02 h (inactive)
[13]
  survival: 5.5 (inactive)
[7]
  inhibition: -1% (inactive)
[8]
  fluorescence ratio (interference): 1 (inactive)
[10]
  remaining activity: 119% (inactive)

## CCCCCCCCC(=O)NCc1ccc(O)c(OC)c1
[6]
  period change: 0.08 h (inactive)

## NC(=O)CN1CCCC1=O
[12]
  fluorescence slope change: 61.1% (active)
[1]
  inhibition: 13.3%
[2]
  rescue above control: -11
[3]
  glutamate uptake change: -1.66%
[4]
  inclusion score: 2
[5]
  aggregation suppression score: 1.37
[6]
  period change: 0.015 h (inactive)
[13]
  survival: 17.8 (inactive)
[7]
  inhibition: -4% (inactive)
[8]
  fluorescence ratio (interference): 1 (inactive)
[10]
  remaining activity: 110% (inactive)
[11]
  outcome: inactive

## COc1ccccc1N1CCNCC1
[6]
  period change: 0.075 h (inactive)
[7]
  inhibition: -4% (inactive)
[8]
  fluorescence ratio (interference): 0.9 (inactive)
[10]
  remaining activity: 96.8% (inactive)
[11]
  outcome: inactive

## COc1c2c(cc3c1OCO3)CCN(C)C2
[12]
  fluorescence slope change: 4% (inactive)
[13]
  survival: 4.08 (inactive)

## Clc1ccc(C(OCCN2CCCCC2)c2ccccc2)cc1 (configuration not stated)
[12]
  fluorescence slope change: 54.5% (active)
[1]
  inhibition: 4.2%
[3]
  glutamate uptake change: 29.4%
[5]
  aggregation suppression score: 1.4
[13]
  survival: 3.58 (inactive)

## C=C(C)[C@H]1CN[C@H](C(=O)O)[C@H]1CC(=O)O
[6]
  period change: 0.025 h (inactive)
[7]
  inhibition: -3% (inactive)
[8]
  fluorescence ratio (interference): 1 (inactive)
[10]
  remaining activity: 119% (inactive)
[11]
  outcome: inactive

## CCC1(CC)C(=O)C=CNC1=O
[12]
  fluorescence slope change: 54.5% (active)
[1]
  inhibition: 13.3% and -20.6%
[2]
  rescue above control: 1.62 and 19.3
[3]
  glutamate uptake change: -11.1% and -15%
[4]
  inclusion score: 2
[5]
  aggregation suppression score: 0.581 and 1.33
[13]
  survival: 10.8 (inactive)

## CC(=O)Nc1cc([As](=O)(O)O)ccc1O
[1]
  inhibition: -3.61%
[2]
  rescue above control: -5.17
[3]
  glutamate uptake change: -5.59%
[4]
  inclusion score: 2
[5]
  aggregation suppression score: 1.35

## CC(=O)[O][Hg][c]1ccccc1
[2]
  rescue above control: 0
[3]
  glutamate uptake change: -17.8%
[5]
  aggregation suppression score: -0.131

## Clc1ccc(CSC(Cn2ccnc2)c2ccc(Cl)cc2Cl)cc1 (configuration not stated)
[12]
  fluorescence slope change: 21.9% (inactive)
[1]
  inhibition: 16.4%
[2]
  rescue above control: 23
[3]
  glutamate uptake change: 6.86%
[5]
  aggregation suppression score: 0.000314
[13]
  survival: 7.67 (inactive)

## Oc1ccc(Cl)cc1
[1]
  inhibition: -57%
[2]
  rescue above control: 0.9
[3]
  glutamate uptake change: 4.5%
[4]
  inclusion score: 2
[5]
  aggregation suppression score: 0.223

## CCCCCCCCCCCCCCCC[N+](C)(C)C
[1]
  inhibition: 66.5%
[2]
  rescue above control: 0
[3]
  glutamate uptake change: -41.1%
[5]
  aggregation suppression score: -0.0208

## CC[n+]1c(-c2ccccc2)c2cc(N)ccc2c2ccc(N)cc21
[1]
  inhibition: 24.8%
[2]
  rescue above control: 0
[3]
  glutamate uptake change: 5.78%
[5]
  aggregation suppression score: 0.0827

## c1ccc2c(c1)sc1ccccc12
[1]
  inhibition: 11%
[2]
  rescue above control: 18.8
[3]
  glutamate uptake change: -0.7%
[5]
  aggregation suppression score: 0.0947

## NCCc1cc(O)c(O)cc1O
[1]
  inhibition: 18.9%
[2]
  rescue above control: -4.94
[3]
  glutamate uptake change: -13.1%
[5]
  aggregation suppression score: 1.41

## NC(=O)c1cc([N+](=O)[O-])cc([N+](=O)[O-])c1
[1]
  inhibition: -15.4%
[2]
  rescue above control: -6.77
[3]
  glutamate uptake change: -3.86%
[4]
  inclusion score: 2
[5]
  aggregation suppression score: 1.47

## CC(=O)NC1CCSC1=O (configuration not stated)
[13]
  survival: 5.75 (inactive)

## CC1=C2[C@H]3OC(=O)[C@@H](C)[C@@H]3CC[C@@]2(C)C=CC1=O
[13]
  survival: 2.25 (inactive)

## CC(C)(C)NCC(O)c1cc(Cl)c(N)c(Cl)c1 (configuration not stated)
[12]
  fluorescence slope change: -2.7% (inactive)
[1]
  inhibition: 5.01%
[2]
  rescue above control: -3.16
[3]
  glutamate uptake change: -4.4%
[4]
  inclusion score: 2
[5]
  aggregation suppression score: 1.64
[13]
  survival: 11.5 (inactive)

## C[C@H]1C(=O)O[C@@H]2CCN3CC=C(COC(=O)[C@](C)(O)[C@]1(C)O)[C@H]23
[12]
  fluorescence slope change: 24.9% (inactive)
[1]
  inhibition: 11.2%
[2]
  rescue above control: 10.3
[3]
  glutamate uptake change: 4%
[4]
  inclusion score: 2
[5]
  aggregation suppression score: 1.12
[13]
  survival: 1.5 (inactive)

## NCC(CC(=O)O)c1ccc(Cl)cc1 (configuration not stated)
[12]
  fluorescence slope change: 76.7% (active)
[1]
  inhibition: -4.56%
[2]
  rescue above control: 5.24
[3]
  glutamate uptake change: -15.4%
[4]
  inclusion score: 2
[5]
  aggregation suppression score: 1.13
[6]
  period change: 0.145 h (inactive)
[13]
  survival: 9.17 (inactive)
[7]
  inhibition: -1% (inactive)
[8]
  fluorescence ratio (interference): 0.9 (inactive)
[11]
  outcome: inactive

## CCC(COC(=O)c1cc(OC)c(OC)c(OC)c1)(c1ccccc1)N(C)C (configuration not stated)
[9]
  mean signal: 257 (inactive)
F380Y
  log fold change Tl+ flux: -0.284 (active)
F380Y/beta1
  log fold change Tl+ flux: -0.135 (active)
F380Y/beta2Delta
  log fold change Tl+ flux: -0.21 (active)
R275C
  log fold change Tl+ flux: -0.249 (active)
R275C/beta1
  log fold change Tl+ flux: -0.324 (active)
R275C/beta2Delta
  log fold change Tl+ flux: -0.495 (active)
R275C/Slo1WT/beta2
  log fold change Tl+ flux: -0.104 (active)

## NN=C(N)N
[6]
  period change: -0.015 hour (inactive) and -0.1 hour (inactive)
[7]
  inhibition: -1% (inactive) and -5% (inactive)
[8]
  fluorescence ratio (interference): 1 (inactive) and 0.9 (inactive)
[10]
  remaining activity: 111% (inactive) and 119% (inactive)
[11]
  outcome: inactive

From PubChem BioAssay
